The text below walks through data of PubChem BioAssay (NCI).

This is part of a sample that, as a whole, favours compounds with a hit. Of some 83,000 tested, about 20% had one in any assay.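 Activity criterion: percent growth below 10, measured after cells in 96-well plates were exposed to a single compound concentration for 48 hours.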 Unmarked numbers belong to inactive results. The source made the active and inactive calls.

This test has as its system HL-60(TB) leukemia. The test can be described thus: NCI-60 one-dose screen, 48 h (100 = growth as untreated, 0 = no growth, -100 = all killed). The following applies: 10 µM unless noted.
In the case of `Cc1ccc(C(=Nc2ccccc2)N=P(c2ccccc2)(c2ccccc2)c2ccccc2)cc1`, the growth is -4.41% (active).

For `CC/C=C\C[C@H](O)C/C=C1/C(=O)C=C[C@@H]1C/C=C\CCCC(=O)NC`, the growth is -27.2% (active).

Regarding `COc1cc(/C=C/C(=O)c2ccc(F)cc2)ccc1OCCCCOc1ccc(/C=C/C(=O)c2c(C)nc3ccccc3c2C)cc1OC`, the growth was 79.8%.

`CCOC(=O)c1nc2c3ccccc3cnn2c1C(=O)c1ccc(OC)cc1`: the growth is 102%.

With `CCOC(=O)c1cc(C(=O)c2cc(OC)c(OC)c(OC)c2)n2nc(C)ccc12`, the growth was -24.2% (active).

For `CNC(=O)c1cn2c3c(c(N4CCN(C)CC4)c(F)cc3c1=O)OC[C@@H]2C`, the growth was 99.3%.

`O=C(O)COc1ccc(Cl)cc1C1CCCCC1`: the growth is 116%.

As to `O=C(Nc1ccc(Nc2ccncc2)cc1)c1ccc(Nc2ccnc3ccc([N+](=O)[O-])cc23)cc1`, the growth is 79.9%.

Regarding `CC(C)(C)c1cc(C(=O)Nc2cc3ccccc3cc2C(=O)NCCN)cc(C(C)(C)C)c1`, the growth is -68.9% (active).

Consider `CSc1nc(=O)n(Cc2ccc(F)cc2)c(=O)n1Cc1ccc(C)cc1`, for which the growth was 90%.

Consider `COc1ccc(-c2nnc(SCC(=O)Nc3ccc(C(=O)/C=C/c4ccc(OC)c(OC)c4)cc3)o2)cc1`, for which the growth was 74.7%.

For the compound `O=C(NCCCl)Nc1nccnc1OCc1ccc(F)cc1`, the growth is -18.9% (active).

Consider `COc1ccc(S(=O)(=O)NCCNc2nccc(-c3c(-c4cccc(N)c4)nc4sccn34)n2)cc1`, for which the growth is 116%.

For the compound `C[C@H]1Oc2cc(cnc2N)-c2c(nn(C)c2C#N)CN(C)C(=O)c2ccc(F)cc21`, the growth is 77%.

`CCOC(=O)c1ccc(N2NC(=O)/C(=C/c3ccc([N+](=O)[O-])o3)C2=O)cc1`: the growth is 85.5%.

In the case of `CCOC(=O)c1ccccc1SC(C[N+](=O)[O-])c1ccccc1` (centres undefined), the growth was 89.7%.

On to `O=c1c2ccccc2n(CC(O)CN2CCCC2)c2c(Br)cccc12` (centres undefined), for which the growth is 82.3%.

Turning to `COc1cc(/C=N/Nc2ncnc3c2c(C)nn3-c2ccc(F)cc2)ccc1O`, the growth was 98.3%.

For `CCOC(=O)C1C(=O)C=C(c2cnccn2)CC1c1ccc(OC)c(OC)c1` (centres undefined), the growth was 63.9%.

As for `CSc1ncc2ncn(C3OC(CO)C(O)C3O)c2n1` (centres undefined), the growth is 114%.

Take `COc1ccc(-c2ccc(-c3ccc(C(=N)N)nc3)s2)cc1`: the growth was -47.3% (active).

For `C=C1C(=O)O[C@H]2[C@H]1CC/C(C=Nc1ccc(C(F)(F)F)cc1N)=C\CC[C@@]1(C)O[C@@H]21`, the growth was -7.77% (active).

For `FC(F)(F)c1ccc(-c2ncc(-c3ccc(C(F)(F)F)cc3)c(NCc3cc(C(F)(F)F)cc(C(F)(F)F)c3)n2)cc1`, the growth was 71.7%.

On to `Nc1nc(Cl)cc(Cl)n1`, for which the growth was 74.2%.
